Several values for one entry are separate records, joined by “and”; a condition that tells them apart may be missing. Identical values can stand only once. Screen size: about 6,400 compounds; about 610 (9.5%) were called active. This is one part of a sample in which actives are shown more often than they occur. Cut-off read from the data, not from the text of the source: active = activity change below about -70%; inconclusive = no clear call, values can overlap the other calls; inactive = above that. Some structures have more than one record in an assay (separate samples or runs), and their calls can disagree.
Assay: Toxoplasma gondii ME49Luc growth in HeLa cells, luciferase, no IFN-y, primary screen (AID 1259421)
Conditions: T. gondii ME49Luc in HeLa, 72 h, stronger effect = lower value, concentration not given here

Row | Structure (SMILES) | activity change, negative = inhibition
1 | CC(C)c1ccc2c(c1)C(N1CCN(CCO)CC1)Cc1ccc(F)cc1S2 (centres undefined) | -37.4% (inactive)
2 | CC1CCCC(C)N1NC(=O)c1ccc(Cl)c(S(N)(=O)=O)c1 (centres undefined) | 15.9% (inactive)
3 | O=C(c1ccc(OCCN2CCCCC2)cc1)c1c(-c2ccc(O)cc2)sc2cc(O)ccc12 | -9.78% (inactive) and -5.73% (inactive)
4 | CC(=O)OCC(=O)[C@@]1(O)[C@H](OC(C)=O)CC2C3CCC4=CC(=O)C=C[C@]4(C)[C@@]3(F)[C@@H](O)C[C@@]21C (some centres undefined) | -7.39% (inactive)
5 | COc1ccc(NC(=O)c2ccc(-c3ccc(-c4noc(C)n4)cc3C)cc2)cc1N1CCN(C)CC1 | -78.7% (active) and -44.9% (inactive)
6 | C[N+]1(C)[C@@H]2CC(OC(=O)C(O)(c3cccs3)c3cccs3)C[C@H]1[C@@H]1O[C@@H]12 (some centres undefined) | 13.9% (inactive)
7 | Cc1cnc(NC(=O)C2C(=O)c3ccccc3S(=O)(=O)N2C)s1 (centres undefined) | 17.6% (inactive) and 14.2% (inactive)
8 | O=C(CN1CCNCC1)NC1CCCCC1 | -5.36% (inactive)
9 | CC1CCC(NC(=O)N(CCCl)[NH2+][O-])CC1 (centres undefined) | 75.3% (inactive)
10 | Nc1cc(-c2ccncc2)c[nH]c1=O | 3.96% (inactive) and 3.4% (inactive)
11 | COc1cc(Br)c(S(=O)(=O)Nc2ccc(Cl)c(O[C@@H]3CCN(C)C3)c2)cc1OC | 5.97% (inactive)
12 | COC(=O)C(c1ccccc1Cl)N1CCc2sccc2C1 (centres undefined) | 6.54% (inactive)
13 | O=C(O)COc1ccc(OCCNC[C@@H](O)COc2ccccc2)cc1 | 0.151% (inactive)
14 | c1ccc2[nH]c(-c3nc4ccccc4[nH]3)nc2c1 | 156% (inactive)
15 | O=C1Nc2cc(Cl)ccc2Oc2ccccc21 | 13.7% (inactive)
16 | Nc1cc(Nc2ccc(S(N)(=O)=O)cc2)ncn1 | 14.5% (inactive)
17 | CCCCCCCCc1ccc(-c2ccc(C(=O)O)cc2)cc1 | 18% (inactive)
18 | C[C@]12OC(C[C@]1(O)CO)n1c3ccccc3c3c4c(c5c6ccccc6n2c5c31)CNC4=O | -87.7% (active)
19 | COc1c(-c2coc3cc4c(cc3c2=O)CC(OC(C)=O)C(C)(C)O4)ccc2c1C=CC(C)(C)O2 (centres undefined) | -72.4% (active)
20 | Cc1cc2c(C(C)C)c(O)c(O)c(C=O)c2c(O)c1-c1c(C)cc2c(C(C)C)c(O)c(O)c(C=O)c2c1O | -70.8% (active) and -12.6% (inactive)
21 | C[C@@H]1C(=O)O[C@H]2[C@H](O)C34[C@H]5C[C@@H](C(C)(C)C)[C@]36[C@@H](OC(=O)[C@@H]6O)O[C@]4(C(=O)O5)[C@@]12O (some centres undefined) | 5.38% (inactive)
22 | CCCCCCCC(=O)OCC(COC(=O)CCCCCCC)OC(=O)CCCCCCC | 13.9% (inactive)
23 | O=C(Nc1cccc2c(=O)cc(-c3nn[nH]n3)oc12)c1ccc(OCCCCc2ccccc2)cc1 | 3.35% (inactive) and 13.6% (inactive)
24 | C=C1C(=O)O[C@@H]2[C@H]3O[C@]3(C)CC/C=C(\C)CC[C@@H]12 | 6.15% (inactive)
25 | Clc1ccc(-c2nc3sccn3c2/C=N/OCc2ccc(Cl)c(Cl)c2)cc1 | 27.7% (inactive) and 3.2% (inactive)

Row | Structure (SMILES) | activity change, negative = inhibition
26 | CC12CCC3c4ccc(O)cc4CCC3C1C[C@H](O)[C@@H]2O (some centres undefined) | -75.1% (active)
27 | CCOc1cc(/C=C(/C#N)C(N)=O)cc(CSc2ccccc2)c1O | 32.6% (inactive)
28 | CC(C)(C)NCC(O)COc1ccc(NC(=O)NC2CCCCC2)cc1 (centres undefined) | 3.16% (inactive)
29 | CO[C@H]1C=CO[C@@]2(C)Oc3c(C)c(O)c4c(O)c(c(/C=N/N5CCN(C)CC5)c(O)c4c3C2=O)NC(=O)/C(C)=C\C=C/C(C)[C@H](O)[C@@H](C)[C@@H](O)[C@@H](C)[C@@H](OC(C)=O)[C@@H]1C (some centres undefined) | -14.4% (inactive) and 12.2% (inactive)
30 | Cc1nnc(-c2ccc3occ(-c4ccc(S(C)=O)cc4)c3c2)o1 (centres undefined) | 1.22% (inactive)
31 | COc1ccc2c(=O)c(CC(=O)O)coc2c1 | 4.96% (inactive)
32 | Cc1ccc(-c2csc(NC(=O)c3ccccc3)n2)c(C)c1 | 73.8% (inactive)
33 | C[C@]12CCC3c4ccc(O)cc4CCC3C1C[C@@H](O)[C@@H]2O (some centres undefined) | -4.22% (inactive)
34 | C[N+]1(C)C2CC(OC(=O)[C@@H](CO)c3ccccc3)CC1C1OC12 (some centres undefined) | 4.33% (inactive) and 10.7% (inactive)
35 | COc1ccnc2[nH]cc(C(=O)C(=O)N3CCN(C(=O)c4ccccc4)C[C@H]3C)c12 | 5.24% (inactive)
36 | CC(=O)O[C@H]1C[C@@H](OC(C)=O)C(C)(C)C2C[C@@H](O)[C@]3(C)C(CC[C@@]4(C)[C@H](c5ccoc5)OC(=O)[C@H]5O[C@]543)[C@]21C (some centres undefined) | 5.63% (inactive)
37 | CCN(CC)CCCCC(NC(=O)c1ccc([N+](=O)[O-])cc1)c1ccccc1 (centres undefined) | 34.1% (inactive)
38 | O=C(N/N=C/c1ccccc1O)c1ccccc1O | -88% (active) and -86.5% (active)
39 | CN[C@@H]1C[C@H]2O[C@@](C)([C@@H]1OC)n1c3ccccc3c3c4c(c5c6ccccc6n2c5c31)C(=O)N[C@H]4O | -88.9% (active)
40 | CC(C)(C(=O)O)c1ccc(C(O)CCCN2CCC(C(O)(c3ccccc3)c3ccccc3)CC2)cc1 (centres undefined) | 4.73% (inactive) and 3.69% (inactive)
41 | CCNC(=O)c1noc(-c2cc(C(C)C)c(O)cc2O)c1-c1ccc(CN2CCOCC2)cc1 | -87.9% (active)
42 | CC(C)C(=O)OC[C@@]1(N=[N+]=[N-])O[C@@H](n2ccc(N)nc2=O)[C@H](OC(=O)C(C)C)[C@@H]1OC(=O)C(C)C | 6.96% (inactive)
43 | Cc1[nH]nc2ccc(-c3cncc(OC[C@@H](N)Cc4ccccc4)c3)cc12 | -82.2% (active)
44 | C[C@]12CCC(=O)C=C1C=CC1C2CC[C@@]2(C)C1CC[C@@]21CCC(=O)O1 (some centres undefined) | 4.56% (inactive) and -4.95% (inactive)
45 | C=CC(=O)Nc1cc(Nc2nccc(-c3cn(C)c4ccccc34)n2)c(OC)cc1N(C)CCN(C)C | -63.1% (inactive)
46 | COc1cc(N)c(Cl)cc1C(=O)N[C@@H]1CCN(CCCOc2ccc(F)cc2)C[C@@H]1OC | 6.27% (inactive)
47 | Clc1ccc(N/N=C(\c2ccccc2)c2ccccn2)nc1 | 31.4% (inactive)
48 | Nc1nccc(Oc2ccc(NC(=O)c3c[nH]cc(-c4ccc(F)cc4)c3=O)cc2F)c1Cl | -76.8% (active)
49 | O=C(Nc1ccc([N+](=O)[O-])cc1O)Nc1ccccc1Br | -48.5% (inactive) and -4.88% (inactive)
50 | N[C@@H](CC(=O)Nc1ccc(Oc2cc(F)c(F)cc2Br)cc1)C(=O)O | 7.4% (inactive)

Row | Structure (SMILES) | activity change, negative = inhibition
51 | CCCSc1nc(N[C@@H]2C[C@@H]2c2ccc(F)c(F)c2)c2nnn([C@@H]3C[C@H](OCCO)[C@H](O)[C@H]3O)c2n1 | 5.35% (inactive)
52 | O=C(O)[C@H](Cc1ccc(Nc2nccc3ccncc23)cc1)NC1=C(Br)C(=O)C12CCCCC2 | -35.7% (inactive)
53 | Cc1nc2c(-c3cnc(N)nc3)nc(N3CCOCC3)nc2n1C(C)C | -14% (inactive)
54 | COc1c(N2CCNC(C)C2)c(F)cc2c(=O)c(C(=O)O)cn(C3CC3)c12 (centres undefined) | 7.25% (inactive) and -78% (active)
55 | C#Cc1cccc(Nc2ncnc3cc(OC)c(OCCCCCCC(=O)NO)cc23)c1 | -82.6% (active)
56 | O=C(O)c1ccc(-c2ccc3cc(O)c(C45CC6CC(CC(C6)C4)C5)cc3c2)cc1 | -2.82% (inactive)
57 | CC(C)(C)NC(=O)N[C@H](C(=O)N1C[C@H]2[C@@H]([C@H]1C(=O)NC(CC1CCC1)C(=O)C(N)=O)C2(C)C)C(C)(C)C (some centres undefined) | 0.503% (inactive)
58 | FC(F)(F)C(F)(F)C(F)(F)C(F)(F)C(F)(F)C(F)(F)C(F)(F)C(F)(F)Br | 2.95% (inactive)
59 | COc1ccc(CNC(=O)c2cc(-c3cncc(C)c3)ncc2-c2nccs2)nc1OC | 3.2% (inactive)
60 | Nc1ncnc2c1c(-c1cccc(OCc3ccccc3)c1)cn2C1CC(CN2CCCC2)C1 (centres undefined) | -69.4% (inactive)
61 | CC(=O)O[C@@H]1CC2C(C)(C)C(=O)C=C[C@]2(C)C2CC[C@@]3(C)[C@H](c4ccoc4)OC(=O)[C@H]4O[C@]43[C@@]21C (some centres undefined) | 22.1% (inactive)
62 | O=C(O)[C@H](O)[C@@H](O)[C@H](O)[C@H](O)CO | -60.2% (inactive)
63 | CC(CCC(=O)NCC(=O)O)C1CCC2C3CCC4CC(O)CCC4(C)C3CC(O)C12C (centres undefined) | -5.76% (inactive)
64 | NCC(=O)CCC(=O)OCc1ccccc1 | 16.4% (inactive)
65 | C[C@@H]1CN(CCCn2c3ccccc3c3ccccc32)C[C@H](C)N1 | 18.2% (inactive)
66 | O=c1cc(-c2ccc(O)cc2)oc2ccc(O)cc12 | -46.2% (inactive)
67 | CC(=O)c1ccc2c(c1)[C@@H]1C=CC[C@@H]1[C@H](c1cc3c(cc1Br)OCO3)N2 | -79.7% (active)
68 | C=C1CC[C@H](O)C/C1=C/C=C1\CCC[C@]2(C)[C@@H]([C@H](C)CC[C@@H](O)C(C)(C)O)CC[C@@H]12 | 1.97% (inactive)
69 | NC(=O)CC[C@H](NC(=O)Cc1ccccc1)C(=O)O | 16.1% (inactive)
70 | CCOCc1nc2c(N)nc3ccccc3c2n1CC(C)(C)O | 18.1% (inactive)
71 | Cc1ccccc1C(=O)Nc1ccc(C(=O)N2CCCC(O)c3cc(Cl)ccc32)c(C)c1 (centres undefined) | 7.82% (inactive)
72 | CNC(=O)c1cccc2cc(Oc3ccnc4cc(OCC5(N)CC5)c(OC)cc34)ccc12 | -25% (inactive)
73 | COc1cc(-c2coc3cc(OCc4ccccc4)c(OC)c(O)c3c2=O)cc(OCc2ccccc2)c1OC | -39.8% (inactive)
74 | OC1C(O)C(O)C(O)C(O)C1O (centres undefined) | 18.3% (inactive)

— PubChem BioAssay AID1259421 (Broad Institute, 2018)
